Compounds with a hit are over-represented: about 11% of the library has one in this group of screens.
Luciferase inh: Firefly luciferase inhibition profiling of diverse chemical library using quantitative high-throughput screening. Luciferin 4-monooxygenase (Photinus pyralis), P08659. purified P. pyralis luciferase, luminescence, biochemical. Potency, µM (top dose mostly 115 µM), hits mostly inhibitors. 76,000 compounds, 2.5% hits; further: nearly all actives have a fitted effect of over 65% in size
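Luminescence read by CCD imaging after purified firefly luciferase (10nM final) was added to substrate buffer holding 10uM D-luciferin and 10uM ATP, pH 7.5, pre-dosed with compound.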
hNpr1 antagonist: Natriuretic polypeptide receptor (hNpr1) antagonism - Primary qHTS; Atrial natriuretic peptide receptor 1 (Homo sapiens), P16066; 76,000 compounds, 1.6% hits; Potency, µM (titrated, usually from 46.3 µM), for inactives: top-dose activity change, negative = inhibition, usual class: inhibitors; HEK293 hNpr1 GloSensor cGMP, ANP-stimulated luminescence; calls by dose curve; further: nearly all actives have a fitted effect of over 60% in size
Target sequence (P16066 whole entry, looked up): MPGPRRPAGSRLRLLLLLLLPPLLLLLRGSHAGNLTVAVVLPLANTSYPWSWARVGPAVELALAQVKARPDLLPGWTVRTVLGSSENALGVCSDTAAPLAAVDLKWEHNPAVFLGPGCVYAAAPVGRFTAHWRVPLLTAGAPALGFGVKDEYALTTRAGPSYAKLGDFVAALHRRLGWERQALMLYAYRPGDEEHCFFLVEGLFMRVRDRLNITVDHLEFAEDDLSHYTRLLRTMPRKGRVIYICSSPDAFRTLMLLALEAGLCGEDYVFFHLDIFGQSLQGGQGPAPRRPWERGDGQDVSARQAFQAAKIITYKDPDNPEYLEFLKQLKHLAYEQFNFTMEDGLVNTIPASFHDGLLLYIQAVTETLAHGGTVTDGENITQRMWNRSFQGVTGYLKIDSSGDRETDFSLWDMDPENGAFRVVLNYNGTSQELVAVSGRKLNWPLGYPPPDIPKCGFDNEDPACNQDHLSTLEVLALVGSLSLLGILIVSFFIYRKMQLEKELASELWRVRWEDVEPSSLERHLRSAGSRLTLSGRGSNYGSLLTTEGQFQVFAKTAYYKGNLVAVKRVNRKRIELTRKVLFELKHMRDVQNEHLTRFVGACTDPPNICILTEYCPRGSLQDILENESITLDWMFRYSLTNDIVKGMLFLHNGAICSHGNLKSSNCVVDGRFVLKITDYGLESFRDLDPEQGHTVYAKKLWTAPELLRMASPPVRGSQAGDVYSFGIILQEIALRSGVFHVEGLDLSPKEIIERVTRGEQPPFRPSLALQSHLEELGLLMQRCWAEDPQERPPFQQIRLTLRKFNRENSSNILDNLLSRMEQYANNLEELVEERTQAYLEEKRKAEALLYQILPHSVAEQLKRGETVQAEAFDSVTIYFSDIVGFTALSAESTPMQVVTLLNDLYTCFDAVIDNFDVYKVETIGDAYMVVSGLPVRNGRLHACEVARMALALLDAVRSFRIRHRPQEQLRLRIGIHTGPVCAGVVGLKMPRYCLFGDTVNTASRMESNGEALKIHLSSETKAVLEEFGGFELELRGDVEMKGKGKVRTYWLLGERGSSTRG
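Compound pre-incubated 30 min at room temperature on GloSensor-loaded HEK293 cells stably carrying hNpr1 and the pGS-40F cGMP biosensor. Stimulation uses hNppA at 0.1 nM final; luminescence is taken at baseline and 20 min post-agonist.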
3T3 cytotox: Cytotoxic Profiling in NIH 3T3 Cell Line of Diverse Libraries Using Quantitative High-Throughput Screening. Potency, µM (titrated, usually from 96.7 µM), without a hit: at the top dose activity change, negative = cytotoxicity, usual class: inhibitors. 94,000 compounds, 4.3% hits. NIH 3T3 viability, CellTiter-Glo ATP luminescence, 48-72 h; further: nearly all actives have a fitted effect of over 55% in size
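NIH 3T3 cells at 400 cells/well received 23 nL of compound by pintool and were incubated 48 or 72 h at 37 °C. Viability was read as ATP-coupled CellTiter-Glo luminescence.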
HEK cytotox: Cytotoxic Profiling in HEK 293 Cell Line of Diverse Libraries Using Quantitative High-Throughput Screening. HEK 293 viability, ATP luminescence (CellTiter-Glo), 48-72 h. Potency, µM (doses to about 115 µM), for the others: at the highest dose activity change, negative = cytotoxicity, usual class: inhibitors. 94,000 compounds, 6.6% hits. AID 1345083, 2018; further: nearly all actives have a fitted effect of over 60% in size
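250 HEK 293 cells/well; compound by pintool; incubated 48 or 72 hr at 37 degree Celsius; CellTiter-Glo added, 10 min RT, luminescence imaged.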
The depositor's hits bear a star; i = inactive; ? = inconclusive; nt = not tested or not shown; [ ] = another dose, or the depositor's remark. Unless noted, the call rests on the fitted dose curve; in most records, active means well fitted curve in the direction sought with a large enough effect; inconclusive means small, poorly fitted or top-dose-only effect, or another doubt; inactive means no such curve, though single readings can be large; an effect the other way counts as inactive or inconclusive. On the % scale 0 is the no-effect control and ±100 the full control effect; potency means the concentration at half of the fitted maximal effect.

SMILES	Luciferase inh	hNpr1 antagonist	3T3 cytotox	HEK cytotox
COc1ccc(-c2cc([C@H]3CN4CC[C@H]3C[C@@H]4CNC(=O)NC3CCCCC3)n(C)n2)cc1	i	-1%	89µM*	?
CCn1ccc(C(=O)N2CCC3(CC2)c2nccn2-c2ccccc2CN3CC(C)C)n1	i	4%	?	45µM*
COc1cc2c(cc1OCC1CC1)NC(=O)C21CCN(Cc2cccc(O)c2)CC1	?	-9%[70.6 µM]	?	89µM*
CC(C)(C)c1ccc(-c2cn(C[C@H]3CC4CCN3C[C@@H]4C(=O)NC3CCCCC3)nn2)cc1 (some centres undefined)	i	-1%	?	32µM*
C#C[C@H]1CN2CC[C@H]1C[C@@H]2CNC(=O)Nc1cc(OC)cc(OC)c1	i	0%[70.6 µM]	?	-15%[172 µM]
CCCNC(=O)OC[C@H]1C[C@@H]2CCN1C[C@@H]2c1cc(-c2cccs2)nc(C)n1	i	0%[70.6 µM]	?	112µM*
CN(C)Cc1cn(C[C@H]2C[C@@H]3CCN2C[C@@H]3C(=O)NC2CC2)nn1	i	3%[70.6 µM]	0%[174 µM]	i
COc1cc2c(cc1OCc1ccccc1)N(C(=O)COc1ccccc1C(N)=O)CC21CCN(C)CC1	i	4%	22µM*	40µM*
CCOC(=O)[C@@H]1[C@H]2c3ccccc3N(CCOC)C(=O)[C@H]2N(C(=O)CC(C)C)[C@@H]1c1ccccc1	nt	nt	?	40µM*
COc1cc2c(cc1Oc1cccc(N(C)C)c1)NC(=O)C21CCN(C(=O)C2CCC2)CC1	i	-14%	?	?
CNCc1cn(C[C@H]2CC3CCN2C[C@@H]3C(=O)Nc2ccccc2)nn1 (some centres undefined)	i	3%[70.6 µM]	-1%[174 µM]	-1%[172 µM]
COc1cc2c(cc1OCc1ccccc1)N(C(=O)Cc1ccc3c(c1)OCO3)CC21CCN(C)CC1	i	7%	?	79µM*
CN1CCc2c([nH]c3ccccc23)C12CCNCC2	i	-1%	?	89µM*
COc1cc2c(cc1OCc1ccccc1)N([S+](=O)([O-])c1cccc(C)c1)CC21CCN(C)CC1	i	-2%	22µM*	28µM*
CCOC(=O)[C@H]1CN(C(=O)OCC)[C@]2(C)C(=O)N(C)c3ccccc3[C@H]12	nt	nt	-16%	?
COc1cc2c(cc1CCc1ccccc1)N(C(=O)CC(C)C)CC21CCN(C(C)=O)CC1	i	2%	?	?
Cc1nc(-c2cccs2)cc([C@H]2CN3CC[C@H]2C[C@@H]3COC(=O)NC2CCCCC2)n1	i	2%	45µM*	45µM*
O=C(Nc1ccccc1)[C@H]1CN2CCC1C[C@@H]2Cn1cc(CSc2ccccc2)nn1 (some centres undefined)	i	2%[70.6 µM]	100µM*	100µM*
CN1CCN(C(=O)Cc2c[nH]c3ncc(-c4ccsc4)cc23)CC1	?	7%[70.6 µM]	89µM*	-10%[172 µM]
Cn1nc(-c2ccc(F)cc2)cc1[C@H]1CN2CC[C@H]1C[C@@H]2CNC(=O)c1cccs1	i	-19%[70.6 µM]	56µM*	45µM*
Cc1noc(C)c1C(=O)N1C2CCC1CN(C(C)C)C2	nt	nt	?	-25%[172 µM]
COC[C@H]1CCCN1C[C@H]1CN2CC[C@H]1C[C@@H]2CNC(=O)Nc1ccsc1	i	-4%[70.6 µM]	?	?
COc1cccc([C@@H]2CCN(Cc3[nH]c4ccccc4c3C)C[C@H]2O)c1	i	2%	?	?
Cc1nc(-c2ccccc2)cc([C@H]2CN3CC[C@H]2C[C@@H]3CNS(C)(=O)=O)n1	i	-9%[70.6 µM]	?	-21%[172 µM]
O=C1Nc2ccccc2C12CCN(Cc1cncs1)CC2	nt	nt	-21%[138 µM]	-25%[172 µM]
COc1cc2c(cc1OC1CCCC1)NC(=O)C21CCN(c2cc(NC3CC3)ncn2)CC1	i	-13%	?	?
C#CCN1C(=O)[C@@H]2[C@H](c3ccccc31)[C@@H](C(=O)OCC)[C@@H](c1ccccc1)N2C(=O)c1ccco1	nt	nt	?	32µM*
CC(C)NC(=O)[C@H]1CN2CC[C@H]1C[C@@H]2Cn1cc(CO)nn1	i	4%[70.6 µM]	-2%[174 µM]	-1%[172 µM]

Assay outcomes from PubChem.
